The list is not random: actives were taken first. Their share in the collection is about 21%.
ELG1 DNA repair: inhibitors of ELG1-dependent DNA repair in HEK293T cells | HEK293T ELG1-luciferase reporter, luminescence, 16 h; DNA damage induced by 5-fluorouridine | Potency, µM (titrated, usually from 46.1 µM), without a hit: top-dose activity change, negative = inhibition, actives largely listed as inhibitors | 330,000 tested, 2.3% active; also: potency is read from the fitted curve at half-maximal effect; nearly all actives have a fitted effect of over 55% in size
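Quantitative HTS, concentration-response format. 2,000 cells/well co-treated with 5-fluorouridine and compound, 16 hr in 5% CO2 at 37 °C; ONE-Glo luminescence read after 30 min.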
VP16 counter: inhibits Gal4-VP16 luciferase reporter, ROR gamma counter-screen; 310,000 tested, 3.5% active; Drosophila S2 Gal4-VP16 UAS-luciferase, luminescence, 20 h; Potency, µM (top dose mostly 53.6 µM), without a hit: top-dose activity, negative = inhibition, usual class: inhibitors; AID 2546;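 also: Gal4-VP16 expression switched on by copper sulfate through the metallothionein promoter; potency is read from the fitted curve at half-maximal effect; nearly all actives have a fitted effect of over 50% in size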
TDP1 cell noCPT: qHTS for Inhibitors of human tyrosyl-DNA phosphodiesterase 1 (TDP1): qHTS in cells in absence of CPT; AID 686978, 2013; Potency, µM (titrated, usually from 46.2 µM), without a hit: top-dose activity change, negative = growth inhibition, most hits filed as inhibitors; 420,000 tested, 15% active; DT40 Tdp1-/- hTDP1 cells, no CPT, ATP luminescence, 48 h; also: potency is read from the fitted curve at half-maximal effect; nearly all actives have a fitted effect of over 55% in size
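Camptothecin absent (DMSO only). Human TDP1-complemented DT40 knockout cells, 400 cells/well, 37 °C for minimum 48 hr; ATP measured via CellTiter-Glo, 30 min dark incubation, luminescence.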
TDP1 cell CPT: DT40-hTDP1 cell growth loss with CPT; AID 686979; Potency, µM (doses to about 46.2 µM), inactives show at the top dose activity change, negative = growth inhibition, usual class: inhibitors; 420,000 tested, 12% active; chicken DT40 Tdp1-/-;hTDP1 cells + 20 nM CPT, ATP luminescence, 48 h; also: potency is read from the fitted curve at half-maximal effect; nearly all actives have a fitted effect of over 55% in size
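Chicken DT40 Tdp1-/- cells stably complemented with human TDP1 were seeded at 400 cells/well in medium containing 20 nM camptothecin, exposed to pin-transferred compounds, and grown at 37 °C for at least 48 hr. Viability was read as ATP luminescence.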
IL-1B inflam inh: inhibitors of inflammasome signaling (IL-1 beta secretion); activity change, % at 57.5 µM; 360,000 tested, 4.7% active; THP-1 LPS/ATP IL-1B secretion, AlphaLISA, 16 h; hits give low values; AID 743279; in the data active = activity change below about -50%; inconclusive = mostly about -30% to -49%
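THP-1 cells pretreated 1 hr with compounds (up to 57.5 uM final), then stimulated with LPS (250 ng/mL final) plus ATP (1.25 mM final); secreted IL-1B measured by AlphaLISA after 16 hr, decreased signal indicating inhibition.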
RORg inh: ROR gamma (mouse) transcription inhibition | P51450 | Drosophila S2 Gal4-RORgamma UAS-luciferase reporter, 20 h | Potency, µM (highest dose often 53.6 µM), for inactives: at the highest dose activity change, negative = inhibition, most hits filed as inhibitors | 310,000 tested, 5.4% active | AID 2551; also: potency is read from the fitted curve at half-maximal effect; nearly all actives have a fitted effect of over 60% in size
Target sequence (P51450 whole entry, looked up, the tested form may be a part): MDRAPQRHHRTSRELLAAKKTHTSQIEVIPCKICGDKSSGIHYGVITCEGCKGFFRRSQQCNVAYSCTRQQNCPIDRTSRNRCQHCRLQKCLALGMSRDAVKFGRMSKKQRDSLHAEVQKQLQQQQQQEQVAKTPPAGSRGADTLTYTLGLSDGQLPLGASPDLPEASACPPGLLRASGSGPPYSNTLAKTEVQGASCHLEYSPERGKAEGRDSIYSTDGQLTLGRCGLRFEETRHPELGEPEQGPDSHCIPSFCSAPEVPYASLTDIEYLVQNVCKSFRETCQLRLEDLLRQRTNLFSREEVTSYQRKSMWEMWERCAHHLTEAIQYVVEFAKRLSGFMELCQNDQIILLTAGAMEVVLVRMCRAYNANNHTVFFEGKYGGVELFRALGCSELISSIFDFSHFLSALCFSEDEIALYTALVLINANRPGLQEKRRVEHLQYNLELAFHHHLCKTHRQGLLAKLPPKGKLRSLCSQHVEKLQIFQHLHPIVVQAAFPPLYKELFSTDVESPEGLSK
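Drosophila S2 cells stably expressing Gal4-DBD/mouse RORγ fusion under metallothionein promoter plus UAS-luciferase; compound 1 h, then 700 uM CuSO4 induction for 20 h at ambient temperature; inhibition read as reduced luminescence.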
The depositor's hits bear a star; i = inactive; ? = inconclusive; · = no result shown; [ ] = another dose, or the depositor's remark. Unless noted, calls follow the shape of the dose curve; as a rule, active = well fitted curve in the direction sought with a large enough effect; inconclusive = small, poorly fitted or top-dose-only effect, or another doubt; inactive = no such curve, though single readings can be large; an effect the other way counts as inactive or inconclusive. % is scaled to controls: 0 for no effect and ±100 for the full control effect.

SMILES	ELG1 DNA repair	VP16 counter	TDP1 cell noCPT	TDP1 cell CPT	IL-1B inflam inh	RORg inh
COc1cccc2c1C(=O)c1c(O)c3c(c(O)c1C2=O)C[C@](O)(C(C)=O)C[C@H]3O[C@@H]1C[C@@H](N)[C@@H](O)[C@@H](C)O1	?	·	0.092µM*	0.1µM*	?	·
COc1cc(/C=N/NC(=O)c2cncc(Br)c2)cc([N+](=O)[O-])c1O	?	?	?	?	56	0.32µM*
Nc1cc(Nc2ccc(Br)cc2)nc(N)n1	?	2%	?	-26%	-71*	43%
Cc1cccc(C)c1NC(=O)Cn1cc(S(=O)(=O)Cc2ccc(F)cc2)c2ccccc21	·	·	-10%	?	·	·
CCc1nc2sc3c(=O)n(N)cnc3c2c2c1COC(C)(C)C2	?	-6%	·	·	·	16%
Cc1c(=O)n(OCc2cccc(F)c2)c2ccccc2[n+]1[O-]	-5%	-7%	?	-6%	0	8%
CCC1Oc2ccc(C)cc2N(CC(=O)N2CCN(c3ccccc3OC)CC2)C1=O (configuration not stated)	·	·	16µM*	?	·	·
COc1ccc(CCNC(=O)c2ccc(C)s2)cc1OC	3%	-4%[10 µM]	-21%	7%	3	14%
COc1ccc(NC(=O)CCc2nnc3n(C)c(=O)c4sccc4n23)cc1Cl	·	·	-3%	-4%	·	·
CC(Oc1ccc(F)cc1)C(=O)Nc1cccc(S(=O)(=O)N(C)c2ccccc2)c1 (configuration not stated)	·	·	16µM*	?	9	·
COc1ccc2c(c1)c(=O)c(S(=O)(=O)c1ccc(C)c(C)c1)cn2CC(=O)Nc1ccccc1	·	·	?	-21%	·	·
CCc1ccccc1NC(=O)Cn1c(=O)n(-c2ccc(C)cc2)c(=O)c2cc(OC)c(OC)cc21	·	·	4%	3%	·	·
CC(C)[C@@H](CC(=O)N[C@@H]1CCCC[C@H]1C(=O)N[C@H](CC(=O)N[C@@H](CCC(=O)O)CC(=O)O)Cc1ccccc1)NC(=O)C[C@H](Cc1c[nH]c2ccccc12)NC(=O)[C@@H]1CNCC[C@H]1N	·	-3%	·	·	·	-10%
O=C(Nc1cccnc1)c1cccc([N+](=O)[O-])c1	-13%	10%	5%	8%	-6	-3%
COC1=CC(=O)C=C(OC)C1=O	·	4.5µM*	0.82µM*	0.65µM*	-107*	2.8µM*
O=C(c1[nH]c(C(F)(F)F)nc1-c1ccccc1)N1CCN(c2ccncc2)CC1	·	·	-10%	3%	-12	·
ON=C1c2ccccc2-c2cc(Br)ccc21	·	·	?	7.3µM*	-52*	·
Cc1ccccc1Oc1nc2ccccn2c(=O)c1/C=C(\C#N)c1nc2ccccc2[nH]1	·	·	-11%	-22%	·	·
O/C=c1\ccc2cccc3nc(C(F)(F)F)nc1c23	-29%	-1%	21µM*	10µM*	-1	-10%
O=[N+]([O-])c1ccc2ccn(C3OCC(O)C(O)C3O)c2c1 (configuration not stated)	7%	-4%	3%	10%	-22	-6%
COc1ccc(NC(=O)C2Cc3c(-c4ccccc4)ccnc3O2)cc1OC (configuration not stated)	·	·	4.6µM*	?	?	·
COCCNC(=O)c1c(N)n(CCC2=CCCCC2)c2nc3ccccc3nc12	?	-9%	26µM*	?	-72*	12%
COc1ccc(CCNC(=O)c2c[nH]c3ccccc3c2=O)cc1OC	?	-14%	?	?	-8	11%

Source: PubChem
